hcDAF12 agonist: activates DAF-12 receptor from parasite H. contortus; HEK293 hcDAF-12 lit1-tk-luc reporter, luminescence; 0% DMSO, 100% Δ7-dafachronic acid; activation, % at 6.8 µM; hit rate 1.4% among 370,000;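 active = activation above the mean of all tested compounds plus 3 SD, cut at about 5.5% in these data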
hgDAF-12 ag: hgDAF-12 agonism, primary luciferase screen; activation, % at 6.8 µM; hit rate 1.8% among 370,000; AID 687014; HEK293 GAL4-hgDAF12 UAS-luciferase reporter, agonist luminescence; normalized to butyrate control;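 active = activation above a cutoff set at the mean of all screened compounds plus 3 SD, cut at about 10% in these data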
DAX1 inh-1: inhibits human nuclear receptor DAX1. P51843. HEK293 Gal4-DAX1 luciferase reporter, luminescence. inhibition, % at 6.75 µM. hit rate 0.99% among 340,000. AID 504766;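 active = inhibition above the mean over all tested compounds plus 3 SD, cut at about 4.2% in these data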;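 note: inhibition shows as a rise in luminescence from relieved DAX1 repression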
DAX1 inh-2: DAX1 (NR0B1) inhibition, primary screen; inhibition, % at 6.8 µM; hit rate 1.1% among 370,000; HEK293T StAR-luciferase reporter, SF-1/DAX-1 repression relief;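 active = inhibition above the mean over all tested compounds plus 3 SD, cut at about 3.6% in these data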;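 note: higher inhibition means more luminescence from relief of DAX-1 repression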
AHR act: activators of human aryl hydrocarbon receptor. P35869. AHR-responsive luciferase reporter cells, luminescence. activation, % at 5 µM. hit rate 2.5% among 320,000. AID 2796; in the data active = activation above about 47%
ssDAF12 agonist: activators of S. stercoralis DAF-12 nuclear receptor; AID 652126; activation, % at 6.8 µM; hit rate 1% among 370,000; HEK293 ssDAF-12/GRIP1 lit1-tk-luc reporter, luminescence; % of 3 µM dafachronic acid response;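 active = activation above the mean over all tested compounds plus 3 SD, cut at about 0.9% in these data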
DAX1 inh confirm: NR0B1 (human) inhibition, confirmation | shares compounds with DAX1 inh-2 | HEK293T StAR-promoter luciferase reporter, SF-1/DAX-1 repression | inhibition, % at 6.8 µM | hit rate 87% among 2,400 | AID 652134;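 active = inhibition above the average of every tested compound plus 3 SD, cut at about 3.8% in these data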;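 note: active compounds raise luminescence by relieving repression of the StAR reporter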
SF1 AF2mut Luc: counter-screen for DAX1 inhibitors: nonselective inhibitors with SF-1 AF2 mutant; AID 652136; HEK293 StAR-luciferase, luminescence; shares compounds with DAX1 inh-2; inhibition, % at 6.8 µM; hit rate 78% among 2,400;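 active = inhibition above the mean of all tested compounds plus 3 SD, cut at about 3% in these data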
LXRb hcDAF ctr: LXR-beta agonism as hcDAF-12 counter-screen. shares compounds with hcDAF12 agonist. HEK293 Gal4-LXR tk-luc reporter, luminescence, 24 h; normalized: DMSO 0%, positive control 100%. activation, % at 6.8 µM. 3,400 tested, under 10 active;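 active = mean percent activation of the reporter above a cutoff set as the average over tested compounds plus their standard deviation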
Target sequence (P55055 whole entry, looked up, the tested form may be a part): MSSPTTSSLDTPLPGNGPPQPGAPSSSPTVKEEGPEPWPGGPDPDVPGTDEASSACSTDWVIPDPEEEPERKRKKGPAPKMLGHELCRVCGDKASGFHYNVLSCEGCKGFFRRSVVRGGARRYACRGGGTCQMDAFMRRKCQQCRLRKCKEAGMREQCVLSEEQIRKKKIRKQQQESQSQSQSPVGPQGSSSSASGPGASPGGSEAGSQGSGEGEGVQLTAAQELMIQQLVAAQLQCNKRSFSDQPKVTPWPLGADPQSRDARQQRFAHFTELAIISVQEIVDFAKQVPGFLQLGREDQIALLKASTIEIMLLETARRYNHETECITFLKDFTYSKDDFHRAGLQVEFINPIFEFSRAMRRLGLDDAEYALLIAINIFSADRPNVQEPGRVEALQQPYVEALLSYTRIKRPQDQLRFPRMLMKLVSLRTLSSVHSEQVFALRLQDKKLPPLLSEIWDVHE
hcDAF12 conf: hcDAF-12 agonism, confirmation assay; activation, % at 6.8 µM; shares compounds with hcDAF12 agonist; HEK293 hcDAF-12 lit1-tk-luc reporter, luminescence; % of Δ7-dafachronic acid response; hit rate 61% among 3,400;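 active = mean activation across triplicate tests above the threshold derived from the earlier primary screen, cut at about 5.5% in these data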
hgDAF12 ag: confirmation of H. glycines DAF-12 agonists; shares compounds with hgDAF-12 ag; AID 743050; hit rate 80% among 3,300; activation, % at 6.8 µM; HEK293 GAL4-hgDAF12 luciferase reporter, agonist mode; percent of butyrate response;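 active = mean activation over triplicate wells above the hit cutoff derived from the earlier primary screen, cut at about 11% in these data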
LXR ag 2: activates human LXR-beta, counter-screen for DAF-12 agonists; shares compounds with hgDAF-12 ag; activation, % at 6.8 µM; HEK293 Gal4-LXR luciferase reporter, 24 h; 3,300 tested, under 10 active;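 active = mean activation of the triplicate above a set limit carried over from the primary screen, none filed active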
Of the large screens only hits and unclear results are named; the others gave an inactive call (follow-up assays come after a bar, where shown). Compounds with a hit are over-represented: about 5.7% of the library has one in this group of screens.

COc1ccc(-c2cc(=NC(CC(C)C)C(=O)O)c3cc(C)ccc3o2)cc1 (configuration not stated)	hgDAF-12 ag 16.8, DAX1 inh-2 5.2 | DAX1 inh confirm 4.5 | SF1 AF2mut Luc 5.2 | hgDAF12 ag inactive | LXR ag 2 inactive
Cc1cc(NC(=O)COC(=O)COc2ccc(C(=O)c3ccccc3)cc2)no1	none
Cn1c(N=NC(=O)c2ccccc2)c(O)c2ccccc21	hcDAF12 agonist 13.3, hgDAF-12 ag 20.6, DAX1 inh-2 5.8, AHR act 95.7, ssDAF12 agonist 2.1 | DAX1 inh confirm 15.0 | SF1 AF2mut Luc 5.7 | LXRb hcDAF ctr inactive | hcDAF12 conf 5.9 | hgDAF12 ag 16.3 | LXR ag 2 inactive
COc1ccc(-c2nc(-c3ccc(Br)o3)no2)cc1	hgDAF-12 ag 16.8, DAX1 inh-2 7.3, ssDAF12 agonist 1.3 | DAX1 inh confirm 14.0 | SF1 AF2mut Luc 3.5 | hgDAF12 ag 16.4 | LXR ag 2 inactive
Cc1ccc(C(=O)Cn2nnc3ccccc32)cc1C	hcDAF12 agonist 5.9, hgDAF-12 ag 16.8, DAX1 inh-2 4.8 | DAX1 inh confirm 9.3 | SF1 AF2mut Luc 5.7 | hgDAF12 ag 17.2 | LXR ag 2 inactive
CC1CN(C(=S)SCCN2Cc3ccccc3C2=O)CC(C)O1 (configuration not stated)	none
COc1cccc(NC(=O)c2ccc3c(c2)CCCC3)c1	hcDAF12 agonist 7.9, hgDAF-12 ag 17.4, DAX1 inh-2 17.9, ssDAF12 agonist 1.2 | DAX1 inh confirm 13.4 | SF1 AF2mut Luc 8.2 | LXRb hcDAF ctr inactive | hcDAF12 conf inactive | hgDAF12 ag 17.9 | LXR ag 2 inactive
COc1ccc(Nc2ncnc3ccc([N+](=O)[O-])cc23)c(OC)c1	none
COc1ccccc1NC(=O)c1ccc(Br)o1	none
Cc1nc2ccc(Br)cc2c2c1CC(CBr)O2 (configuration not stated)	none
O=c1c2[nH]c3ccc(F)cc3c2nc2n1CCS2	none
Cc1cccc(-n2c(SCC(=O)Nc3nnc(C)s3)nnc2-c2ccoc2C)c1	none
CC(=O)N(c1ccccc1)c1nnc(-c2cnc(C)cn2)s1	hgDAF-12 ag 14, DAX1 inh-2 8.4 | DAX1 inh confirm 9.5 | SF1 AF2mut Luc 9.2 | hgDAF12 ag 11 | LXR ag 2 inactive
OC[C@H]1O[C@@H](c2nc3ccc(-c4nc(-c5cccs5)no4)cc3[nH]2)C[C@@H]1O	hcDAF12 agonist 6.1, hgDAF-12 ag 15.1, DAX1 inh-2 4.8 (no result: DAX1 inh-1, AHR act) | DAX1 inh confirm 10.5 | SF1 AF2mut Luc 8.7 | hgDAF12 ag 15.9 | LXR ag 2 inactive
COc1cccc2sc(N(C)c3ccccc3)nc12	hcDAF12 agonist 6.5, hgDAF-12 ag 13.3, DAX1 inh-2 4.6 | DAX1 inh confirm 10.7 | SF1 AF2mut Luc 6.4 | hgDAF12 ag 15.0 | LXR ag 2 inactive
CCOc1ccc(N(CC(=O)NC2CCCC2)C(=O)Cn2nnc(-c3ccc(C)o3)n2)cc1	none (no result: AHR act)
CCOC(=O)c1c(C)[nH]c(N=Nc2ccc(C)cc2)c1C	hgDAF-12 ag 15, DAX1 inh-2 4.9 | DAX1 inh confirm 12 | SF1 AF2mut Luc 6.0 | hgDAF12 ag 18 | LXR ag 2 inactive
CCOC(=O)c1ccc(NC(=O)N2CCOCC2)cc1	none

Bioassay records (PubChem BioAssay)
